The subject of the first experiment is THRa:RXRa (NR concentration 90 nM, RXRa partner concentration 90 nM). Kind of experiment: PBM binding z-score (relative to random genomic background probes); higher = stronger binding; sequences stand for … in GC…GCGATTGACAGCGTAGAATGAAGG
The method in brief: (§1)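 Ligand-free nuclear receptor dimers were applied to custom Agilent 4×180K protein-binding microarrays whose double-stranded probes carried direct-repeat seeds, single-nucleotide variants, half-site ablations and random human genomic background sequences in 34-nt variable regions. Incubation lasted 1 h. Binding z-scores were computed against the random background probes from regression-normalized fluorescence.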
Regarding CTCGAAAGGTCGGTCGAGGTGAGTATACGGATAA, the PBM binding z-score is 5.04.
The same measure, in the same setting: to CAAACTAGGTCACCGGAAGGACAAAGTCCGCATG belongs 3.81; to AGAACGAGCGCAATGAGTTGATAGCACGGGTGGC, -0.609.
With TCCATTAGTTGATTAGGGCAACCGAAACAGCGGA, the PBM binding z-score came out at 0.718.
The same measure, in the same setting: to CCGACTGGGGCAAAGGTTACTATACTCAGTACGA belongs 1.44.
Consider ACTAGCATGCCAAGTTTGGGTCACTCAAACAAAG, for which the PBM binding z-score worked out at 2.19.
CCAAGTTGGTCAAGGTCACACACGCTATAGGTAC came in with a PBM binding z-score of 4.06.
Sequence CGTCCAAGGTCAAGGTAAGTGAAAGAGACTCGAA returned a PBM binding z-score of 3.97.
The sequence ATCTCTAGGTAACAAGTTCAGGGAAAGAGAGGAC displayed a PBM binding z-score of 1.85.
The sequence CCGACTGCGGCAAAGGTTACCATACTCAGTACGA showed a PBM binding z-score of 1.33.
With AGAATGACGTTATACGTAGATCAGGGAAGAAAGT, the PBM binding z-score was -0.592.
For TCTAGTTGGTCAAAGGTCACACCCTCGAAATGCG, the PBM binding z-score was 4.02.
In turn, GCAGACAGGTGAAACGTAGGTAACTCAGGGTGGC returned a PBM binding z-score of 1.2.
As to ATCTCTATGTAACCAAGTTCAGTGAATGCCGAAC, the PBM binding z-score was 0.659.
GCGGCTGGGGCAAAGCAGGTTACCATAAGGTTGG displayed a PBM binding z-score of 3.18.
On the same count and under the same terms, to ACTACTAGTTGAGACGAGGGCAACCGATAGGTTG belongs 2.46; to CGAACTAGGTCATTAACAGGACAGTGAATAGTAA, 2.76.
AGAGTGAGGTTAAGATCAGGGAAACAGAATACAT yielded a PBM binding z-score of 2.6.

For a further experiment, the system named is THRa homodimer (NR concentration 90 nM). Described as above. The method in brief: as §1
In turn, CCTCCTGGGCCACGAAAGGTCATTGATTCAGTGA registered a PBM binding z-score of 0.846.
Sequence CCTTACGGGTCACAAGGTTATAGCACGACGAGCG gave a PBM binding z-score of 0.935.
On the same count and under the same terms, to GCTGCTAAGTCAACTGATGGTCAGCTAAAGCTCG belongs -1.1; to CCGACTGGGGCAAAGGGTACCATACTCAGTACGA, -0.963.
On the same count and under the same terms, to CCTAGTTGGTCTAGGTCACACACGCTATAGGTAC belongs 2.78.
As to ATCTCTAGTTAACAAGTTCAGTGAAAGAGAGGAC, the PBM binding z-score is 0.867.
Consider ATTCAAAGTTCACTAGGTAACGTAAGATTCAGCT, for which the PBM binding z-score worked out at 0.474.
As for ACAGACAGATGATGAAGGTAACTCAGGCTATCAT, the PBM binding z-score turned out to be 0.192.
On the same count and under the same terms, to TCTTGTTGATCAACAGGAGGTTAAGAAAGATCGA belongs -0.731.
For ACTAGTTGGTCAGCTGAGGTCAGACACAATTCGG, the PBM binding z-score stood at 3.42.
Still for that read-out and setting: to ACTATTAGTTAAGACGAGGGCAACCGATAGGTTG belongs 0.204.
Same read-out and setting: to TCTGCTAGGTCAAGGATGGTCAGCTAATCTGCTA belongs 0.621; to TAGCTTAGGTCATGGGCCAGTATACCACGCGAAC, 2.42.
The same measure, in the same setting: to CCTTACGGGCCACTCCAGGTTATAGCATCGGAGT belongs 0.204.
TCATATAGGTAAACAGGTCAAAGTCCGTAAGTTA had a PBM binding z-score of 0.804.
Regarding AGTCAAACTTCATCTAGGTAACGTAAGATATGCT, the PBM binding z-score is 0.329.
Same read-out and setting: to ATCTCTAGGCAAAGTTCAGTGAAAGATCGATAGA belongs -0.26; to ATGTCTAGGTAAAAGTTCAGTGAATCCCGAGGAT, 0.0268; to TCTATTAGTTAAAGGGCAACCGACGAGTCCGTTT, -0.0439.
Same read-out and setting: to CCTACTGGTCCACGAAAGGTCATTGATTCAGTGA belongs 1.6.
On the same count and under the same terms, to ACTCGGAGGACAAAGGTCAGAGTTACGCCAGTGA belongs 0.845; to CCGAGTAGGTTATGTGGCATTCAGGCAACGGTGA, 0.415; to CTCGAAAGGTCGGTCGAGGTGAGTATACGGATAA, 0.386.
Take CAAACTAGGTCACCGGAAGGACAAAGTCCGCATG: the PBM binding z-score worked out at 2.12.
Same read-out and setting: to AGAACGAGCGCAATGAGTTGATAGCACGGGTGGC belongs -1.01; to TCCATTAGTTGATTAGGGCAACCGAAACAGCGGA, 0.498.
On the same count and under the same terms, to CCGACTGGGGCAAAGGTTACTATACTCAGTACGA belongs -0.197; to ACTAGCATGCCAAGTTTGGGTCACTCAAACAAAG, 0.882.
On the same count and under the same terms, to CCAAGTTGGTCAAGGTCACACACGCTATAGGTAC belongs 4.34; to CGTCCAAGGTCAAGGTAAGTGAAAGAGACTCGAA, 2.14; to ATCTCTAGGTAACAAGTTCAGGGAAAGAGAGGAC, 1.01.
With CCGACTGCGGCAAAGGTTACCATACTCAGTACGA, the PBM binding z-score worked out at 0.0326.
Still for that read-out and setting: to AGAATGACGTTATACGTAGATCAGGGAAGAAAGT belongs -1.02.
Still for that read-out and setting: to TCTAGTTGGTCAAAGGTCACACCCTCGAAATGCG belongs 2.2.
As to GCAGACAGGTGAAACGTAGGTAACTCAGGGTGGC, the PBM binding z-score was -0.606.
Still for that read-out and setting: to ATCTCTATGTAACCAAGTTCAGTGAATGCCGAAC belongs 0.156.
Still for that read-out and setting: to GCGGCTGGGGCAAAGCAGGTTACCATAAGGTTGG belongs 0.108.
Still for that read-out and setting: to ACTACTAGTTGAGACGAGGGCAACCGATAGGTTG belongs 0.219; to CGAACTAGGTCATTAACAGGACAGTGAATAGTAA, 0.884; to AGAGTGAGGTTAAGATCAGGGAAACAGAATACAT, 1.3.

A further experiment concerns VDR homodimer (NR concentration 270 nM). The experiment is described as above. The method in brief:
as §1
Turning to CCTCCTGGGCCACGAAAGGTCATTGATTCAGTGA, the PBM binding z-score came to 2.04.
With CCTTACGGGTCACAAGGTTATAGCACGACGAGCG, the PBM binding z-score is 1.54.
The same measure, in the same setting: to GCTGCTAAGTCAACTGATGGTCAGCTAAAGCTCG belongs -1.02; to CCGACTGGGGCAAAGGGTACCATACTCAGTACGA, 0.0229; to CCTAGTTGGTCTAGGTCACACACGCTATAGGTAC, 1.78.
Still for that read-out and setting: to ATCTCTAGTTAACAAGTTCAGTGAAAGAGAGGAC belongs 2.76; to ATTCAAAGTTCACTAGGTAACGTAAGATTCAGCT, 4.11.
On the same count and under the same terms, to ACAGACAGATGATGAAGGTAACTCAGGCTATCAT belongs 0.335.
On to TCTTGTTGATCAACAGGAGGTTAAGAAAGATCGA, for which the PBM binding z-score was -0.304.
Still for that read-out and setting: to ACTAGTTGGTCAGCTGAGGTCAGACACAATTCGG belongs 1.76; to ACTATTAGTTAAGACGAGGGCAACCGATAGGTTG, 0.991.
TCTGCTAGGTCAAGGATGGTCAGCTAATCTGCTA had a PBM binding z-score of -0.0676.
Sequence TAGCTTAGGTCATGGGCCAGTATACCACGCGAAC returned a PBM binding z-score of 0.172.
Still for that read-out and setting: to CCTTACGGGCCACTCCAGGTTATAGCATCGGAGT belongs 0.0382; to TCATATAGGTAAACAGGTCAAAGTCCGTAAGTTA, 1.93; to AGTCAAACTTCATCTAGGTAACGTAAGATATGCT, -0.372.
On the same count and under the same terms, to ATCTCTAGGCAAAGTTCAGTGAAAGATCGATAGA belongs 1.48; to ATGTCTAGGTAAAAGTTCAGTGAATCCCGAGGAT, 0.949.
Turning to TCTATTAGTTAAAGGGCAACCGACGAGTCCGTTT, the PBM binding z-score worked out at 1.77.
The same measure, in the same setting: to CCTACTGGTCCACGAAAGGTCATTGATTCAGTGA belongs 3.62.
ACTCGGAGGACAAAGGTCAGAGTTACGCCAGTGA: the PBM binding z-score was 0.984.
Same read-out and setting: to CCGAGTAGGTTATGTGGCATTCAGGCAACGGTGA belongs 0.153; to CTCGAAAGGTCGGTCGAGGTGAGTATACGGATAA, 0.0425.
The sequence CAAACTAGGTCACCGGAAGGACAAAGTCCGCATG yielded a PBM binding z-score of 1.38.
Same read-out and setting: to AGAACGAGCGCAATGAGTTGATAGCACGGGTGGC belongs 0.00307.
Same read-out and setting: to TCCATTAGTTGATTAGGGCAACCGAAACAGCGGA belongs 0.246; to CCGACTGGGGCAAAGGTTACTATACTCAGTACGA, 0.164.
On to ACTAGCATGCCAAGTTTGGGTCACTCAAACAAAG, for which the PBM binding z-score was 0.673.
The same measure, in the same setting: to CCAAGTTGGTCAAGGTCACACACGCTATAGGTAC belongs 4.56; to CGTCCAAGGTCAAGGTAAGTGAAAGAGACTCGAA, 1.56; to ATCTCTAGGTAACAAGTTCAGGGAAAGAGAGGAC, 2.78.
For the sequence CCGACTGCGGCAAAGGTTACCATACTCAGTACGA, the PBM binding z-score amounted to 0.183.
Still for that read-out and setting: to AGAATGACGTTATACGTAGATCAGGGAAGAAAGT belongs -0.467.
On the same count and under the same terms, to TCTAGTTGGTCAAAGGTCACACCCTCGAAATGCG belongs 3.2.
Regarding GCAGACAGGTGAAACGTAGGTAACTCAGGGTGGC, the PBM binding z-score is -0.684.
The same measure, in the same setting: to ATCTCTATGTAACCAAGTTCAGTGAATGCCGAAC belongs 2.31; to GCGGCTGGGGCAAAGCAGGTTACCATAAGGTTGG, -0.402.
Sequence ACTACTAGTTGAGACGAGGGCAACCGATAGGTTG displayed a PBM binding z-score of 0.599.
On the same count and under the same terms, to CGAACTAGGTCATTAACAGGACAGTGAATAGTAA belongs 1.15; to AGAGTGAGGTTAAGATCAGGGAAACAGAATACAT, 1.06.

Values taken from the supplement of paper PMC6555819.
